This is part of a sample that, as a whole, favours compounds with a hit. Of some 83,000 tested, about 20% had one in any assay.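 Percent growth is the endpoint: 0 to 100 indicates growth inhibition (40 means 60% inhibition), 0 means no net growth, and negative values indicate cell death.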 The source made the active and inactive calls. Rule for the calls: active = growth percent below 10; inactive = the rest.
test system: SN12C renal; test: NCI-60 one-dose screen, 48 h (100 = growth as untreated, 0 = no growth, -100 = all killed); details: 10 µM unless noted

Row | SMILES | growth
1 | COc1ccc2c(c1)C(=O)c1c-2c(=O)n(CCCCCCC(=O)NO)c2ccccc12 | 8.66% (active)
2 | CCC1=C(c2ccc(OC)cc2)C(C)(C)Oc2c1ccc(O)c2CN1CCCC1 | 51.8% (inactive)
3 | CCCCCCCCCCCCCCCCCC1=NC(C)(C)CN1CCO | -29.6% (active)
4 | O=C(Nc1ccc(Cl)cc1)Nc1ccc(Nc2nncc3ccccc23)cc1 | 26.4% (inactive)
5 | COc1cc(C2C=C(c3ccc(C)cc3)Nc3nc(SC)[nH]c(=O)c32)ccc1Oc1ccnc2cc(Cl)ccc12 (stereo not given) | 67% (inactive)
6 | C=C(C[C@@](O)(C(=O)Oc1ccccc1)C(=O)C1CCCCC1)c1ccccc1 | 98% (inactive)
7 | CCCCCCCC1(C)NC(=O)NC1=O (stereo not given) | 109% (inactive)
8 | CCOC(=O)c1c(C)c(C(=O)OCC)n(C)c1C | 104% (inactive)
9 | COc1ccc(-c2cncn2-c2ccc(-c3nc4cc(OC)c(OC)c(OC)c4s3)cc2)cc1N | 72.4% (inactive)
10 | CCc1[nH]nc(-c2ccc(OC)cc2)c1-c1ccccc1OCCN(CC)CC | 96.5% (inactive)
11 | COc1ncc(-c2ccc3nccc(C#CCN4CCN(S(C)(=O)=O)CC4)c3c2)cc1NS(=O)(=O)c1ccc(F)cc1F | 2.52% (active)
12 | COc1ccc2c(c1)C(=O)c1c-2c(OCCCN(C)C)nc2cc(Br)ccc12 | 62.2% (inactive)
13 | N#Cc1c(N)[nH]c(S)c1C#N | 108% (inactive)
14 | CC(O)c1nc2c(c(=O)n(C)c(=O)n2C)n1C (stereo not given) | 104% (inactive)
15 | Cc1ccc(NC(=O)Nc2ccc(-c3cccnc3)cc2N2CCC(CO)CC2)cc1 | 41% (inactive)
16 | COc1ccc(CCN2CCCN3C2=Nc2ccccc2S3(=O)=O)cc1 | 53.7% (inactive)
17 | Cc1nnc(Nc2ccc(NC(=O)Nc3ccc(Cl)cc3)cc2)c2ccccc12 | 60.1% (inactive)
18 | CCCCCCCCCCSc1ncnc2nc[nH]c12 | 59.8% (inactive)

Row | SMILES | growth
19 | C=C(C[C@](O)(C(=O)/C=C/c1ccc(Cl)cc1)C(=O)OC)c1ccccc1 | 74.8% (inactive)
20 | O=C(/C=C/c1ccccc1Cl)c1ccc(O)cc1 | 67.3% (inactive)
21 | CC(=O)NC1(C(=O)O)CCCC1 | 114% (inactive)
22 | CCOC(=O)c1cc(-c2cccnc2)nc2c(Cl)cc(Cl)cc12 | 86.6% (inactive)
23 | CN1C(=O)/C(=C/c2nc(-c3cccc(F)c3)n3ccccc23)c2ccccc21 | 85.9% (inactive)
24 | O=C1C(=O)c2ccc(Br)cc2-c2cc(Br)ccc21 | 34.1% (inactive)
25 | CCN1CCN(c2cc(-c3cn[nH]c3-c3cc(C)cc(OC)c3)nc(-c3cccnc3)n2)CC1 | 85% (inactive)
26 | ClC1=C(Cl)C(Cl)=C(Cl)C1=C/C=C/c1ccccc1 | -46% (active)
27 | O=C(CN1CCCCC1)Sc1nnc2sc3ccccc3n12 | 103% (inactive)
28 | CN1CCN(Cc2ccc(NC(=O)c3[nH]ncc3Nc3ccnc4ccnn34)cc2)CC1 | 35.1% (inactive)
29 | CC1=CC(=O)C(C(C)=Nc2ccccc2Cl)C(=O)O1 (stereo not given) | 105% (inactive)
30 | CSc1ncc2ncn(C3OC(CO)C(O)C3O)c2n1 (stereo not given) | 120% (inactive)
31 | COc1ccc2nc3cc(Cl)ccc3c(Nc3cc(C(C)C)c(O)cc3C)c2c1 | 54.9% (inactive)
32 | c1cnc2ccc3ncccc3c2c1 | 101% (inactive)
33 | O=C(Nc1ccc(Cl)cc1)Nc1ccc(Oc2nncc3ccccc23)cc1 | -3.83% (active)
34 | CCCCCCCC/C=C/CCCCCCCC1=NC(C)(C)CN1CCO | 60.9% (inactive)
35 | CN(CC(=O)N(Cc1ccc(C2CCCCC2)cc1)c1ccc(C(=O)O)cc1)S(=O)(=O)c1c(F)c(F)c(F)c(F)c1F | 19% (inactive)

Source: PubChem BioAssay (NCI)
